# Screening data deposited in PubChem by National Center for Advancing Translational Sciences (NCATS).
# FLuc counter: firefly luciferase modulation, counter-screen for miR-21 project; P08659; purified FLuc, Km substrates, luminescence inhibition; Potency, µM (top dose mostly 57.5 µM), without a hit: top-dose activity change, negative = inhibition, most hits filed as inhibitors; 360,000 compounds, 6.9% hits; AID 588342;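 further: plate controls were vehicle for no effect and reference inhibitor for full effect; nearly all actives have a fitted effect of over 55% in size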
# Target sequence (P08659 whole entry, looked up): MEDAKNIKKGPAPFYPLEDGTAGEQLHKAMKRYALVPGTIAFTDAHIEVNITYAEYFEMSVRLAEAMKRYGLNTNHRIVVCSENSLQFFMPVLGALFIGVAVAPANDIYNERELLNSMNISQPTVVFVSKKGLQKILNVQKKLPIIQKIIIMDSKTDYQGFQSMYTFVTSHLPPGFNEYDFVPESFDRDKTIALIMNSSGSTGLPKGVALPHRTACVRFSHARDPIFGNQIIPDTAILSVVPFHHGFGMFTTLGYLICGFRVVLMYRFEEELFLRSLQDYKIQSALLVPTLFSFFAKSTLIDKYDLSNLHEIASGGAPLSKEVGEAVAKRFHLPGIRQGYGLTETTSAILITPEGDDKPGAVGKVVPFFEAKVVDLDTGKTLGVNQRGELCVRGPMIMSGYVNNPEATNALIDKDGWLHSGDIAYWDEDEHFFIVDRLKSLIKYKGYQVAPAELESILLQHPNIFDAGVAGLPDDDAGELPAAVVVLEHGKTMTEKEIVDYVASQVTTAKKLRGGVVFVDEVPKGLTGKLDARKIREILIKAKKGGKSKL
#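 Purified P. pyralis luciferase, 10 nM final, with Km-level 10 uM D-luciferin and 10 uM ATP in 50 mM Tris acetate pH 7.5, 10 mM Mg acetate, 0.01% Tween-20, 0.05% BSA; 6-point qHTS titration about 60 µM downward; luminescence read.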
# Rab9 prom act: Rab9 promoter activation | Potency, µM (doses to about 9.22 µM), for inactives: at the top dose activation, negative = inhibition, most hits filed as activators | Huh7 Rab9 promoter-luciferase reporter, luminescence, 24 h | 320,000 compounds, 2.8% hits; further: % of control where 0% means no effect; nearly all actives have a fitted effect of over 60% in size
#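 Huh7 cells stably carrying a Rab9 promoter-luciferase reporter, 1500 cells per well in OP-MEM I with 10% FBS, treated with compound 24 hours at 37C. Luciferase activity read by luminescence after 10 minutes with Amplite reagent.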
# SMN2 splice enh: increases expression of the SMN2 splice variant | AID 1458 | 210,000 compounds, 2.8% hits | HEK293 SMN2-luciferase splicing reporter, luminescence, 30-36 h | Potency, µM (highest dose often 46.1 µM), for inactives: at the top dose activity change, positive = activation, most hits filed as activators; further: % of control where 0% means no effect; nearly all actives have a fitted effect of over 55% in size
#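 HEK293 cells carry an SMN2 […]–luciferase reporter in which exon 7 inclusion puts luciferase in frame. Cells were plated 10-12 h before compound addition, then incubated 30-36 h at 37C. ONE-Glo luminescence was read; sodium butyrate at 4.5 mM final served as control.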
# NPC1 prom act: activates the NPC1 promoter | Huh7 NPC1 promoter luciferase reporter, 24 h | Potency, µM (titrated, usually from 9.22 µM), without a hit: at the top dose activation, most hits filed as activators | 320,000 compounds, 2.4% hits; further: % of control where 0% means no effect; nearly all actives have a fitted effect of over 60% in size
#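 Huh7 reporter cells (NPC1 promoter driving luciferase) are dosed with compound for 24 h at 37 °C, 5% CO2; luciferase detection reagent is then added and luminescence measured after 10 min at ambient temperature.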
# ELG1 genotox: genotoxicity induction in ELG1-luciferase HEK293T cells; 330,000 compounds, 1.3% hits; Potency, µM (highest dose often 46 µM), for the others: at the top dose activity change, positive = activation, actives largely listed as activators; HEK293T ELG1-luciferase reporter, luminescence, 16 h; further: % of control where 0% means no effect; nearly all actives have a fitted effect of over 60% in size
#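 16 hr compound incubation (37 °C, 5% CO2) of HEK293T cells carrying luciferase-tagged ELG1; luciferase then measured by ONE-Glo luminescence after 30 min at RT.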
# * marks the source's active call; other numbers are inactive results; ? = inconclusive; nt = no result given; [ ] = dose if it differs, or a comment. Compounds with a hit are over-represented: about 7.5% of the library has one in this group of screens. The call rests on the fitted dose curve; in most records, active means well fitted curve in the direction sought with a large enough effect; inconclusive means small, poorly fitted or top-dose-only effect, or another doubt; inactive means no such curve, though single readings can be large; an effect the other way counts as inactive or inconclusive. Potency means the concentration at half of the fitted maximal effect.
SMILES,FLuc counter,Rab9 prom act,SMN2 splice enh,NPC1 prom act,ELG1 genotox
COc1ccc(-n2nc([N+](=O)[O-])c(=NCCc3ccc(C)cc3)n2O)cc1,-6%,?,nt,?,-1%
COc1cccc(NC(=O)CN(C)C(=O)c2ccc3c(c2)S(=O)(=O)N=C2CCCCCN23)c1,?,-4%,nt,-1%,0%
COCc1nc2sc3c(c2c(=O)[nH]1)CCCC3,?,-3%,12%,-2%,9%
Cc1cccc2nc(CSc3ncccc3C(=O)O)cn12,27µM*,1%,3%,-3%,5%
N#C/C(=C\c1cccc(O)c1)C(=O)Nc1ccc2c(c1)OCCO2,0.48µM*,7%,nt,1%,16%
O=C(COCc1cc(-c2ccc3c(c2)OCO3)on1)N1CCCCC1,19µM*,?,nt,?,?
CCCCNC(=O)c1ccc(NC(C)=O)c(Cl)c1,1%,4%,2%,-1%,2%
COc1cccc2cc(C(=O)OCc3ccccc3)c(=O)oc12,6µM*,11%,nt,2%,4%
Cc1ccc(-c2ccc(SCC(=O)NC3CCCC3)nn2)cc1,?,11%,nt,13%,-2%
Cc1cccc(C(=O)Nc2ccc(O)cc2)c1,?,?,27%,?,27%
O=C(c1ccc2c(c1)N(Cc1c(F)cccc1Cl)C(=O)c1ccccc1S2)N1CCOCC1,-15%,nt,-3%,nt,nt
O=C(NC1CCCCC1)c1cc(-c2cccc(Cl)c2)on1,-13%,?,nt,?,?
Oc1ccc(-c2csc(-c3c[nH]c4ccccc34)n2)c(O)c1,11µM*,?,?,3.5µM*,?
Nc1nc(SCC(=O)NCCO)nc2sc3c(c12)CCCC3,17µM*,-2%,10%,6%,11%
COc1cccc(C(=O)NOCc2ccccc2)c1OC,27µM*,?,nt,?,?
COc1cccc(C(=O)Oc2ccccc2/C=C\C(=O)c2cc3ccccc3o2)c1,?,?,-103%,2.8µM*,16%
O=C(N/N=C1\CCCc2ccccc21)c1cccc(Br)c1,?,15%,?,20%,4%
CCCNc1nc(N)nc(-c2cc(Cl)ccc2OC)n1,11%,-4%,6%,2%,-1%
COc1ccc(/C(O)=C(\C#N)c2nc3ccccc3n2C)cc1OC,-17%,0%,-15%,0%,3%
CC(=O)Cn1cnc2sc(-c3ccccc3)cc2c1=O,9.5µM*,4.5µM*,20µM*,3.2µM*,13µM*
O=C(COC(=O)Cc1ccc2c(c1)OCCO2)Nc1ccc(S(=O)(=O)N2CCCC2)cc1,2%,-1%,25%,3%,1%
CNC(=O)c1c(NC(=O)C2=COCCO2)sc2c1CCCC2,17µM*,5%,nt,2%,17%
N#C/C(=N\Nc1ccccc1)C(=N)N1CCCCC1,5.4µM*,?,11µM*,2µM*,6.5µM*
O=C(NC1CCCCCC1)C1c2ccccc2C(=O)N1Cc1ccccc1Cl (centres undefined),-2%,nt,4%,nt,nt
COc1ccc(C=NNC(=O)c2ccccc2OCc2ccc(F)cc2)c(OC)c1,nt,nt,nt,nt,1%
SMILES,FLuc counter,Rab9 prom act,SMN2 splice enh,NPC1 prom act,ELG1 genotox
COc1ccc(N=Nc2nc3cc(Br)c(Br)cc3n2C)c(OC)c1,5.4µM*,0%,17%,0%,-19%
COC(=O)c1ccccc1NC(=O)c1cc(-c2ccc(Cl)cc2)on1,0%,nt,-11%,nt,nt
CCc1ccc(NC(=O)CSc2ccc3nnc(CCNS(=O)(=O)c4ccc(OC)cc4)n3n2)cc1,-9%,nt,nt,nt,nt
COc1ccc(C(=O)/C=C(\C)Nc2ccc3c(c2)OCO3)cc1,4.8µM*,2.2µM*,?,3.2µM*,?
Cc1nc(-c2ccc([N+](=O)[O-])cc2)sc1C(=O)O,27µM*,?,nt,24%,?
COc1ccc(/C=C/C(=O)CCC(=O)O)cc1,6.7µM*,2.8µM*,nt,?,9%
COc1cc(C(=O)NCC(=O)N2CCN(S(=O)(=O)c3ccccc3C(F)(F)F)CC2)cc(OC)c1OC,nt,nt,nt,nt,0%
